Screening results from PubChem.
Mcl1-Noxa inh: Mcl-1/Noxa binding inhibitors, primary screen, biochemical, TR-FRET, 1536-well; inhibition, % at 21.7 µM; AID 1022, 2008; Induced myeloid leukemia cell differentiation protein Mcl-1 (Homo sapiens), Q07820; TR-FRET Mcl-1/Noxa peptide binding, 2 h; 220,000 compounds, 1.5% hits;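 active = compounds that cut the protein-peptide binding signal by more than 50% relative to plate controls in a single-dose test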;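 also: His-tagged Mcl-1 with rhodamine Noxa BH3 peptide and terbium anti-His antibody; 0% = Mcl-1 plus Noxa peptide wells and 100% = peptide-only wells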
Mcl1-Bid inh: Mcl-1/Bid binding inhibitors, primary screen, biochemical, TR-FRET, 1536-well; TR-FRET Mcl-1/Bid-Dy647 peptide binding; 220,000 compounds, 0.97% hits; Induced myeloid leukemia cell differentiation protein Mcl-1 (Homo sapiens), Q07820; inhibition, % at 21.7 µM;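 active = compounds that cut the binding signal by more than half at the single screening dose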;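 also: His-tagged Mcl-1 with europium anti-His antibody binding Bid BH3 peptide; 0% = Mcl-1 plus peptide wells and 100% = peptide-only wells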
GLD-1 RNA inh: GLD-1/TGE RNA complex disruptors, primary screen, biochemical, fluorescence polarization | 320,000 compounds, 0.44% hits | inhibition, % at 5.96 µM | purified GLD-1 + fluorescein TGE RNA | AID 2280, 2010;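 active = percent inhibition above a per-plate cutoff, the plate mean of test compounds plus 3 SD, cut at about 30% in these data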;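 also: 0% = DMSO wells with GLD-1 and probe and 100% = wells lacking GLD-1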
Target sequence (Q17339 whole entry, looked up): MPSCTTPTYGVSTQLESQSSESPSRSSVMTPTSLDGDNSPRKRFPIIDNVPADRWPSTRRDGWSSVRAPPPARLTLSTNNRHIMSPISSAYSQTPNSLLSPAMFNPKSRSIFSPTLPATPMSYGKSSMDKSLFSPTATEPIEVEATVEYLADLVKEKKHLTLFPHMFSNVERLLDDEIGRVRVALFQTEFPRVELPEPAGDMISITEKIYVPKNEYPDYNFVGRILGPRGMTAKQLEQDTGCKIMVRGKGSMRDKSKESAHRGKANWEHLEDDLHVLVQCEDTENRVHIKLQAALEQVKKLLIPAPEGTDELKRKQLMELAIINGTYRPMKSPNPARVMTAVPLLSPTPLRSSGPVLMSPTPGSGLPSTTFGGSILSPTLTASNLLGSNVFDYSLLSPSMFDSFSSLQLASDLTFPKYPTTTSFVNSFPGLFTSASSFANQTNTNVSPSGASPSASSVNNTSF
BCLXL inh: inhibitors of human Bcl-xL, primary screen, biochemical, fluorescence polarization, HTS. Bcl-2-like protein 1 (Homo sapiens), Q07817. GST-Bcl-xL / FITC-Bim BH3 peptide fluorescence polarization. inhibition, % at 10.9 µM. 320,000 compounds, 0.7% hits. AID 2129, 2009;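 active = inhibition above the mean of all tested compounds plus 3 SD, cutoff set per campaign, cut at about 30% in these data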;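 also: 0% = DMSO wells and 100% = unlabeled Bim-BH3 peptide competitor; inhibitors lower millipolarization by displacing the labeled peptide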
Target sequence (Q07817 whole entry, looked up): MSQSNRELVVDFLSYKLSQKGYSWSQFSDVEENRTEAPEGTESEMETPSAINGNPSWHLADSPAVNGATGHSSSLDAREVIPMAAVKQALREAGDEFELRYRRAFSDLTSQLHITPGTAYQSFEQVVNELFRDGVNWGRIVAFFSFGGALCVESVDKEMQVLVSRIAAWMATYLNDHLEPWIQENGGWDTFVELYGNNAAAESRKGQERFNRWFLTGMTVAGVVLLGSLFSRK
Mcl-1 Bim block: inhibitors of Bim peptide binding to Mcl-1, primary screen, biochemical, bead-based flow cytometry, multiplex; Induced myeloid leukemia cell differentiation protein Mcl-1 (Homo sapiens), Q07820; Bim peptide-Mcl-1 binding; inhibition, % at 10 µM; 190,000 compounds, 0.1% hits; AID 1009, 2008; in the data active = inhibition above about 40%;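 also: 0% = no compound tracer wells and 100% = peptide blocker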
MCL1 BIM primary: inhibitors of MCL1 binding to BIM-BH3, primary screen, biochemical, fluorescence polarization. Induced myeloid leukemia cell differentiation protein Mcl-1 (Homo sapiens), Q07820. GST-MCL1 / FITC-Bim-BH3 fluorescence polarization. inhibition, % at 10.9 µM. 320,000 compounds, 0.68% hits. AID 2057, 2009;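 active = inhibition above the mean inhibition of all tested compounds plus 3 SD, set per campaign, cut at about 40% in these data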;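 also: 0% = DMSO wells and 100% = unlabeled Bim-BH3 peptide control; higher means more loss of mP so more displacement of Bim peptide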
BCLXL inh confirm: Bcl-xL inhibitors blocking Bim BH3 binding, confirmation, counter-screen for MCL1 inhibitor project, biochemical, fluorescence polarization | 1,700 compounds, 54% hits | GST-Bcl-xL / FITC-Bim BH3 peptide FP binding | inhibition, % at 10.9 µM | AID 2166, 2009 | shares compounds with MCL1 BIM primary;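 active = inhibition above a cutoff equal to the mean inhibition of all tested compounds plus 3 SD, cut at about 30% in these data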;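 also: 0% = DMSO wells and 100% = unlabeled Bim BH3 control peptide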
MCL1 inh confirm: inhibitors of MCL1 binding to BIM-BH3, confirmation, biochemical, fluorescence polarization, triplicate; 1,700 compounds, 61% hits; shares compounds with MCL1 BIM primary; GST-MCL1 / FITC-Bim-BH3 fluorescence polarization; inhibition, % at 10.9 µM;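 active = inhibition above the average of all tested compounds plus 3 SD, cut at about 40% in these data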;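 also: 0% = DMSO wells and 100% = unlabeled Bim-BH3 control peptide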
Starred values were filed as active, the others as inactive; nt = no result given; + = active, no number. Compounds with a hit are over-represented: about 2.3% of the library has one in this group of screens.

SMILES	Mcl1-Noxa inh	Mcl1-Bid inh	GLD-1 RNA inh	BCLXL inh	Mcl-1 Bim block	MCL1 BIM primary	BCLXL inh confirm	MCL1 inh confirm
COc1ccc(N2CCCC2)c(NC(=O)c2ccc([N+](=O)[O-])o2)c1	nt	nt	74.2*	75.9*	nt	74.8*	13.8	3.5
COc1ccc(/C=C2\SC(=S)N(CCC(=O)Nc3ccc(O)cc3)C2=O)cc1	nt	nt	5.6	-1.2	nt	7.4	nt	nt
O=C(N/N=C/c1sc2ccccc2c1O)c1cccc2ccccc12	-13.3	-33.8	-44.0	-19.7	-6.0	-40.0	nt	nt
CCCC[n+]1ccn(C2=C([O-])c3ccccc3C(=O)/C2=N\S(=O)(=O)c2ccccc2)c1	-5.5	-11.9	4.6	1.3	-3.0	0.4	nt	nt
CN1CCc2cccc3c2[C@H]1Cc1ccc(O)c(O)c1-3	87.7*	-64.7	6.9	35.8*	7.0	56.0*	41.7*	70.0*
O=C(c1ccc(O)cc1)c1ccc(O)cc1O	-3.9	-18.8	3.5	6.0	nt	11.8	nt	nt
CC(C)=CCN1CCN(CC#Cc2ccccc2)CC1CCO (stereo unspecified)	-1.8	-4.3	2.8	9.6	-1.0	1.9	nt	nt
c1ccc(-c2cn3nc4c(nc3n2)CCCC4)cc1	17.6	-7.7	90.8*	112.0*	1.0	130.0*	77.6*	97.4*
CCCn1c(=O)c(C(=O)N/N=C/c2ccc(F)cc2)c(O)c2ccccc21	5.8	-9.8	9.1	1.4	nt	2.1	nt	nt
Cc1ccc(C)c(C(=O)CCC(=O)OCn2nnc3ccccc3c2=O)c1	nt	nt	-2.8	1.8	nt	85.3*	11.7	9.3
O=C(O)Cc1c[nH]c2cccc(O)c12	80.9*	22.6	5.4	12.3	0.0	45.4*	15.2	32.0
Cc1cc(-c2ccco2)c(C#N)c2nc3ccccc3n12	nt	nt	-14.2	85.5*	4.0	128.2*	126.9*	173.4*
CN1/C(=C\C=O)C(C)(C)c2ccccc21	6.7	-23.4	3.5	8.9	1.0	4.9	nt	nt
O=C(CN1CCN(c2ccc(F)cc2)CC1)Nc1cc(C(F)(F)F)ccc1Cl	5.6	-30.9	0.9	1.9	-4.0	-6.2	nt	nt
O=[N+]([O-])c1cc(CN2CCN(c3cccc(C(F)(F)F)c3)CC2)c2cccnc2c1O	-13.3	-3.4	-8.3	2.5	0.0	9.9	nt	nt
O=C(c1cc(-c2ccccn2)nc2ccc(Cl)cc12)N1CCN(CCc2ccccc2)CC1	10.5	-11.9	4.4	11.0	-1.0	12.7	nt	nt
COc1ccc(-c2c(C#N)c(N)nc3sc(C(=O)c4ccc(C)cc4)c(N)c23)cc1	-0.8	-23.7	-3.4	-3.9	-3.0	-6.2	nt	nt
Cn1c(CNc2ccc(O)cc2)nc2ccccc21	nt	nt	91.5*	55.6*	nt	65.7*	81.1*	82.5*
COC(=O)Cn1c(C)nc2c(sc3nc(C)cc(C)c32)c1=O	-12.1	7.6	6.2	0.7	0.0	2.2	nt	nt
Cc1c(C(=O)N2CCN(S(=O)(=O)c3ccccc3F)CC2)oc2c(Cl)cccc12	nt	nt	-2.1	2.8	nt	1.7	nt	nt
O=C(O)CCCN1C(=O)/C(=C/C=C/c2ccco2)SC1=S	94.3*	34.2	1.9	46.5*	nt	80.1*	24.6	31.1
CCC(=O)c1ccc(OCC(=O)N2CCc3cc(OC)c(OC)cc3C2)cc1	3.4	-9.4	-3.0	-6.1	-4.0	-9.3	nt	nt
CC(NC(=O)c1cc2sccc2n1C)c1ccc2c(c1)OCCO2 (stereo unspecified)	32.4	7.6	8.0	3.5	-3.0	178.2*	1.1	3.7
O=C(NC(=S)Nc1cccc(S(=O)(=O)NC2=NCCC2)c1)c1cc(-c2ccco2)nc2ccccc12	65.4*	-47.4	20.9	44.2*	nt	54.2*	38.7*	42.4*
Cc1ccc(C)n1-c1cccc(C(=O)Nc2ccccc2)c1	15.5	-37.7	-4.5	-7.8	nt	-11.2	nt	nt
SMILES	Mcl1-Noxa inh	Mcl1-Bid inh	GLD-1 RNA inh	BCLXL inh	Mcl-1 Bim block	MCL1 BIM primary	BCLXL inh confirm	MCL1 inh confirm
CC1=Nc2ccccc2/C1=C\c1nc(-c2ccc(C(F)(F)F)cc2)oc1O	-1.7	2.6	10.8	59.9*	-1.0	57.8*	100.0*	126.5*
O=C(CSc1ccc(Cl)cc1)N1CCN(c2ccc([N+](=O)[O-])cc2Cl)CC1	-1.3	-4.4	12.9	7.2	-1.0	-4.0	nt	nt
Cc1ccc2c(c1)CCCN2CC(=O)N(C)c1c(N)n(Cc2ccccc2)c(=O)[nH]c1=O	nt	nt	15.0	121.6*	nt	141.2*	132.4*	147.0*
Cc1ccc(S(=O)(=O)NC(=O)Nc2cccc(C)n2)cc1	-9.1	-6.2	4.3	-5.0	nt	-7.9	nt	nt
Cc1cccc(C)c1NC(=S)NCc1ccncc1	-3.0	-35.7	0.7	4.2	nt	1.1	nt	nt
CN(C)C(CNC(=O)c1ccc(S(=O)(=O)Nc2ccccc2F)cc1)c1ccccc1 (stereo unspecified)	nt	nt	-0.9	1.6	nt	12.2	nt	nt
CCOc1cccc(C(=O)Nc2ccc3ccccc3c2)c1	nt	nt	2.2	5.3	nt	8.7	nt	nt
COc1ccccc1C1C=C(c2ccc(Cl)cc2)Nc2nc(NS(C)(=O)=O)nn21 (stereo unspecified)	-7.0	-13.8	70.6*	66.3*	-1.0	71.0*	45.9*	59.2*
O=C(Nc1cccc(S(=O)(=O)NC2=NCCCCC2)c1)c1cc(-c2ccccc2)nc2ccccc12	-16.2	3.7	5.0	6.6	3.0	7.5	nt	nt
Oc1c(C=Nc2cccc3cccnc23)sc2ccccc12	-10.1	48.7	-151.9	80.2*	-9.0	128.2*	36.7*	99.0*
CCOC(=O)c1c(NC(=O)CC(C)C)sc(C(C)=O)c1C	-20.4	5.5	4.2	2.9	nt	8.4	nt	nt
O=C(OCCN1C(=O)c2cccc3c(N4CCOCC4)ccc(c23)C1=O)c1ccc(Cl)cc1Cl	-151.2	-25.6	73.0*	39.4*	10.0	63.0*	-3.1	-2.2
C=CCOc1cccc(C2C(C(=O)c3ccc(C)o3)=C(O)C(=O)N2c2nccs2)c1 (stereo unspecified)	7.3	-73.9	129.8*	144.3*	2.0	162.3*	137.4*	162.4*
C/C=C/C=C/[C@H]1Cc2cc(O)cc(O)c2O1	56.2*	-145.9	88.4*	60.4*	nt	67.2*	56.8*	83.3*
CCN(CC)c1ccc2cc(-c3nc4ccccc4[nH]3)c(=O)oc2c1	26.2	96.3*	42.1*	80.8*	3.0	75.5*	89.5*	105.0*
CCOC(=O)CC(=O)CSCC(=O)Nc1ccc(C)cc1	-9.5	-21.3	2.0	1.7	0.0	8.3	nt	nt
CC(=O)Nc1ccc(N2C(=O)c3cccc4c(O)ccc(c34)C2=O)cc1	nt	nt	+	+	nt	+	+	+
